{"source": "PubChem BioAssay (NCATS)"}
{"test": "qHTS profiling of the MIPE4 collection as inhibitors of Plasmodium falciparum (DD2) proliferation (AID 743345)", "details": "P. falciparum Dd2 in erythrocytes, SYBR Green DNA, 72 h; at 28.5 µM (top of the series) unless noted", "method_in_brief": "(§1)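 Parasite DNA was quantified by SYBR Green I fluorescence (ex 485, em 535 nm) after overnight lysis in saponin/Triton buffer at room temperature. Cultures at 0.3% parasitemia and 2.5% hematocrit were first exposed to compound for 72 h at 37 C; signals were normalised to artemisinin (0.29 uM) and vehicle wells.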", "units": {"parasite growth remaining, % of DMSO control (lower = more inhibition)": "%"}}
{"smiles": "c1coc(CNc2ncnc3nc[nH]c23)c1", "parasite growth remaining, % of DMSO control (lower = more inhibition)": 26.3}
{"smiles": "C[C@H]1COc2c(N3CCN(C)CC3)c(F)cc3c(=O)c(C(=O)O)cn1c23", "parasite growth remaining, % of DMSO control (lower = more inhibition)": 69.9}
{"smiles": "C[C@@H]1C(=O)O[C@H]2CC34[C@H]5C[C@@H](C(C)(C)C)C36[C@H](OC(=O)[C@@H]6O)O[C@@]4(C(=O)O5)[C@]21O", "note": "(some centres not stated)", "parasite growth remaining, % of DMSO control (lower = more inhibition)": 97.7}
{"smiles": "C=C1C(=CC=C2CCC[C@]3(C)[C@@H]([C@H](C)CCCC(C)(C)O)CC[C@@H]23)C[C@@H](O)C[C@@H]1O", "parasite growth remaining, % of DMSO control (lower = more inhibition)": 95.2}
{"smiles": "CC(=O)ON=C1C(c2c(O)[nH]c3cc(Br)ccc23)=Nc2ccccc21", "parasite growth remaining, % of DMSO control (lower = more inhibition)": 6.76}
{"smiles": "C[N+](C)([O-])CCNc1ccc(NCC[N+](C)(C)[O-])c2c1C(=O)c1c(O)ccc(O)c1C2=O", "parasite growth remaining, % of DMSO control (lower = more inhibition)": 13.5}
{"smiles": "CN(C)CCN1C(=O)c2cccc3cc(N)cc(c23)C1=O", "parasite growth remaining, % of DMSO control (lower = more inhibition)": 12.6}
{"smiles": "C=C(C)[C@@H]1CC[C@]2(C(=O)O)CC[C@]3(C)[C@H](CC[C@@H]4[C@@]5(C)CC[C@H](O)C(C)(C)[C@@H]5CC[C@]43C)[C@@H]12", "parasite growth remaining, % of DMSO control (lower = more inhibition)": 20.6}
{"test": "qHTS profiling of the MIPE4 collection as inhibitors of Plasmodium falciparum (DD2) proliferation (Rep 2) (AID 743346)", "details": "P. falciparum Dd2 in erythrocytes, SYBR Green DNA, 72 h; at 28.5 µM (top of the series) unless noted", "method_in_brief": "as §1"}
{"smiles": "COc1ccc2cc([S+]([O-])Cc3ncc(C)c(OC)c3C)nc2c1", "parasite growth, % of control (lower = inhibition)": "61.5%"}
{"smiles": "CN(N=O)C(=O)N[C@H]1C(O)OC(CO)[C@@H](O)[C@H]1O", "note": "(some centres not stated)", "parasite growth, % of control (lower = inhibition)": "114%"}
{"smiles": "Oc1ccc(-c2ccc(-c3cc(Nc4cccc(CNC5CC5)c4)n[nH]3)cc2)c(O)c1", "parasite growth, % of control (lower = inhibition)": "20%"}
{"smiles": "C[C@H]1COc2c(N3CCN(C)CC3)c(F)cc3c(=O)c(C(=O)O)cn1c23", "parasite growth, % of control (lower = inhibition)": "49.2%"}
{"smiles": "NC(=NCCCCCCN=C(N)N=C(N)Nc1ccc(Cl)cc1)N=C(N)Nc1ccc(Cl)cc1", "parasite growth, % of control (lower = inhibition)": "22%"}
{"smiles": "C[C@@H](Cc1cc2c(c(C(N)=O)c1)N(CCCO)CC2)NCCOc1ccccc1OCC(F)(F)F", "parasite growth, % of control (lower = inhibition)": "58.3%"}
{"smiles": "O=C(Nc1cc2cc[nH]c2cn1)c1ccccc1", "parasite growth, % of control (lower = inhibition)": "39.2%"}
{"smiles": "Cc1ccc(O)c(C(CCN(C(C)C)C(C)C)c2ccccc2)c1", "note": "(configuration not stated)", "parasite growth, % of control (lower = inhibition)": "10.4%"}
{"smiles": "C[C@@H](Oc1ccc2[nH]nc(C=Cc3cnn(CCO)c3)c2c1)c1c(Cl)cncc1Cl", "parasite growth, % of control (lower = inhibition)": "16.4%"}
{"smiles": "COc1cc2c(cc1O)CCC1C2CC[C@@]2(C)C1CC[C@@H]2O", "note": "(some centres not stated)", "parasite growth, % of control (lower = inhibition)": "67%"}
{"smiles": "Nc1nc2c(c(=O)[nH]1)N(C=O)[C@H](CNc1ccc(C(=O)N[C@@H](CCC(=O)O)C(=O)O)cc1)CN2", "parasite growth, % of control (lower = inhibition)": "86.2%"}
{"smiles": "COc1ccc(C(C)=O)c(O)c1", "parasite growth, % of control (lower = inhibition)": "131%"}
{"smiles": "Cc1ccc2nc(NCCN)c3ncc(C)n3c2c1", "parasite growth, % of control (lower = inhibition)": "33.4%"}
{"smiles": "CC(C=CC=C(C)C=CC1=C(C)CCCC1(C)C)=CC=CC=C(C)C=CC=C(C)C=CC1=C(C)CCCC1(C)C", "parasite growth, % of control (lower = inhibition)": "28.1%"}
{"smiles": "CCOC(=O)[C@@H](N)Cc1ccc(-c2cc(O[C@H](c3ccc(Cl)cc3-n3ccc(C)n3)C(F)(F)F)nc(N)n2)cc1", "parasite growth, % of control (lower = inhibition)": "43.9%"}
{"smiles": "C=C1C(=CC=C2CCC[C@]3(C)[C@@H]([C@H](C)CCCC(C)(C)O)CC[C@@H]23)C[C@@H](O)C[C@@H]1O", "parasite growth, % of control (lower = inhibition)": "22.4%"}
{"smiles": "CC(=O)ON=C1C(c2c(O)[nH]c3cc(Br)ccc23)=Nc2ccccc21", "parasite growth, % of control (lower = inhibition)": "6.05%"}
{"smiles": "CCn1c(=O)c2c(nc(C=Cc3ccc(OC)c(OC)c3)n2C)n(CC)c1=O", "parasite growth, % of control (lower = inhibition)": "34.2%"}
{"smiles": "CC(=CC(=O)Nc1ccccc1C(=O)O)c1ccc2ccccc2c1", "parasite growth, % of control (lower = inhibition)": "133%"}
{"smiles": "C#Cc1cccc(Nc2ncnc3cc(OCCOC)c(OCCO)cc23)c1", "parasite growth, % of control (lower = inhibition)": "18.2%"}
{"smiles": "O=C(C=CC=Cc1ccc2c(c1)OCO2)N1CCCCC1", "parasite growth, % of control (lower = inhibition)": "123%"}
{"smiles": "CCCCCCCCc1ccc(CCC(N)(CO)CO)cc1", "parasite growth, % of control (lower = inhibition)": "24.2%"}
{"smiles": "O=C(Nc1nnc(-c2ccco2)o1)c1cc(-c2ccccc2)nc2ccccc12", "parasite growth, % of control (lower = inhibition)": "42.6%"}
{"smiles": "C[C@H](O)[C@@H]1C(=O)N2C(C(=O)O)=C(S[C@@H]3CN[C@H](CNS(N)(=O)=O)C3)[C@@H](C)[C@@H]12", "parasite growth, % of control (lower = inhibition)": "82.6%"}
{"smiles": "C=CC(=O)Nc1cccc(Nc2nc(NC3CCC(N(C)C)CC3)nc3c2ncn3C(C)C)c1", "note": "(configuration not stated)", "parasite growth, % of control (lower = inhibition)": "35.4%"}
{"smiles": "CN(C)CCN1C(=O)c2cccc3cc(N)cc(c23)C1=O", "parasite growth, % of control (lower = inhibition)": "10.8%"}
{"smiles": "CCOC(=O)N1CCN([N+]([O-])=NOc2ccc([N+](=O)[O-])cc2[N+](=O)[O-])CC1", "parasite growth, % of control (lower = inhibition)": "70.7%"}
{"smiles": "CCC(C(=O)O)C1CCC(C)C(C(C)C(O)C(C)C(=O)C(CC)C2OC3(C=CC(O)[C@@]4(CC[C@](C)(C5CC[C@@](O)(CC)C(C)O5)O4)O3)C(C)CC2C)O1", "note": "(some centres not stated)", "parasite growth, % of control (lower = inhibition)": "7.13%"}
{"smiles": "C=C1C(=O)O[C@H]2[C@@H]1CCC(C)=CCC[C@@]1(C)O[C@@H]21", "parasite growth, % of control (lower = inhibition)": "37.7%"}
{"smiles": "CC(Oc1ccc(O)cc1)(P(=O)(O)O)P(=O)(O)O", "parasite growth, % of control (lower = inhibition)": "64.2%"}
{"smiles": "C=C1CCC2[C@](C)(CO)C(O)CC[C@]2(C)C1CC=C1C(=O)OCC1O", "note": "(some centres not stated)", "parasite growth, % of control (lower = inhibition)": "92.9% [at 57.5 µM]"}
{"smiles": "CN(C)CC(=O)N1CCC(c2ccc(NC(=O)c3ncc(C#N)[nH]3)c(C3=CCCCC3)c2)CC1", "parasite growth, % of control (lower = inhibition)": "12.3%"}
{"smiles": "C[C@H](NCc1ccc2c(c1)nc(NC(=O)c1ccc(-c3cn[nH]c3)s1)n2CCc1ccccc1)C(C)(C)C", "parasite growth, % of control (lower = inhibition)": "13.1%"}
{"smiles": "CC[C@H]1OC(=O)[C@H](C)[C@@H](O[C@H]2C[C@@](C)(OC)[C@@H](O)[C@H](C)O2)[C@H](C)[C@@H](O[C@@H]2O[C@H](C)C[C@H](N(C)C)[C@@H]2O)[C@](C)(OC)C[C@@H](C)C(=O)[C@H](C)[C@@H](O)[C@]1(C)O", "parasite growth, % of control (lower = inhibition)": "66.9%"}
